Experimental data: PubChem BioAssay (NCATS)
Records with an inconclusive call do not appear. A call without a number means that no potency is given here. A number with no mark means an inactive call. Calls of active or inactive are those of the source. The call rests on the fitted dose curve; in most records, active means well fitted curve in the direction sought with a large enough effect; inconclusive means small, poorly fitted or top-dose-only effect, or another doubt; inactive means no such curve, though single readings can be large; an effect the other way counts as inactive or inconclusive.

Key:
UISO = assay: qHTS assay to identify novel small-molecules to repurpose for Merkel cell carcinoma treatment (AID 1296009); settings: MCC and control cell lines, CellTiter-Glo viability, 72 h; series mostly up to 46 µM; further: nearly all actives have a fitted effect of over 60% in size; further: potency means the concentration at half of the fitted maximal effect
Outline: (§1)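 Luminescence from CellTiter-Glo, read 10 min after addition at room temperature, reported viability following a 72 hr, 37 degree celsius treatment with NPC or MIPE compounds in titration; values normalized to plate controls.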

WaGa = assay: as above; settings: MCC and control cell lines, CellTiter-Glo viability, 72 h; series mostly up to 46 µM
Outline: as §1

C33A = assay: Primary qHTS to identify gynecologic anti-cancer compounds using libraries of approved drugs and bioactive compounds (AID 1345084); settings: Gynecologic cancer cell panel viability, ATPlite luminescence, 48 h; series mostly up to 57.5 µM; further: nearly all actives have a fitted effect of over 55% in size
Outline: (§2)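 Measured: luminescence after ATPlite addition (15 min, RT). Exposure: 48 h, 37 C, 5% CO2.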

CAOV3 = assay: as above; settings: Gynecologic cancer cell panel viability, ATPlite luminescence, 48 h; series mostly up to 57.5 µM
Outline: as §2

CASKI = assay: as above; settings: Gynecologic cancer cell panel viability, ATPlite luminescence, 48 h; series mostly up to 57.5 µM
Outline: as §2

Es-2 = assay: as above; settings: Gynecologic cancer cell panel viability, ATPlite luminescence, 48 h; series mostly up to 57.5 µM
Outline: as §2

HeLa = assay: as above; settings: Gynecologic cancer cell panel viability, ATPlite luminescence, 48 h; series mostly up to 57.5 µM
Outline: as §2

Hek293T = assay: as above; settings: Gynecologic cancer cell panel viability, ATPlite luminescence, 48 h, control line for the selectivity index; series mostly up to 57.5 µM
Outline: as §2

JEG-3 = assay: as above; settings: Gynecologic cancer cell panel viability, ATPlite luminescence, 48 h; series mostly up to 57.5 µM
Outline: as §2

OV90 = assay: as above; settings: Gynecologic cancer cell panel viability, ATPlite luminescence, 48 h; series mostly up to 57.5 µM
Outline: as §2

PA-1 = assay: as above; settings: Gynecologic cancer cell panel viability, ATPlite luminescence, 48 h; series mostly up to 57.5 µM
Outline: as §2

SKOV3 = assay: as above; settings: Gynecologic cancer cell panel viability, ATPlite luminescence, 48 h; series mostly up to 57.5 µM
Outline: as §2

Tov-21-G = assay: as above; settings: Gynecologic cancer cell panel viability, ATPlite luminescence, 48 h; series mostly up to 57.5 µM
Outline: as §2

Tov112D = assay: as above; settings: Gynecologic cancer cell panel viability, ATPlite luminescence, 48 h; series mostly up to 57.5 µM
Outline: as §2

Structure (SMILES): CC(C)=CC[C@@H](O)C1=CC(=O)c2c(O)ccc(O)c2C1=O
- Potency (UISO): inactive
- Potency (WaGa): 23.5 µM (active)

Structure (SMILES): CO[C@H]1C[C@@H]2CC[C@@H](C)[C@@](O)(O2)C(=O)C(=O)N2CCCC[C@@H]2C(=O)O[C@H]([C@H](C)C[C@@H]2CC[C@H](OP(C)(C)=O)[C@H](OC)C2)CC(=O)[C@H](C)C=C(C)[C@@H](O)[C@@H](OC)C(=O)[C@H](C)C[C@H](C)C=CC=CC=C1C
- Potency (UISO): inactive
- Potency (WaGa): 23.5 µM (active)

Structure (SMILES): O=C(Nc1cc(Cl)cc2c1[nH]c1cnccc12)c1cccnc1
- Potency (UISO): inactive
- Potency (WaGa): inactive

Structure (SMILES): CC(=O)OC1C(C)OC(Oc2c(-c3ccc(O)cc3)oc3cc(O)cc(O)c3c2=O)C(O)C1OC(C)=O (centres undefined)
- Potency (UISO): inactive

Structure (SMILES): C[C@@H]1CCN(C(=O)CC#N)C[C@H]1N(C)c1ncnc2[nH]ccc12
- Potency (UISO): inactive
- Potency (WaGa): inactive

Structure (SMILES): Cc1cc(OCCCc2c(C(=O)O)n(Cc3cccnc3)c3c(-c4c(COc5ccc(N6CCN([S+](C)(=O)[O-])CC6)cc5)nn(C)c4C)cccc23)cc(C)c1Cl
- Potency (UISO): inactive
- Potency (WaGa): inactive

Structure (SMILES): O=C(N[C@@H](c1ccccc1)[C@@H]1CCCCN1)c1cccc(C(F)(F)F)c1Cl
- Potency (UISO): inactive
- Potency (WaGa): inactive

Structure (SMILES): N#Cc1ccc(NC(=O)Nc2ccccc2Br)c2n[nH]nc12
- Potency (UISO): inactive
- Potency (WaGa): inactive

Structure (SMILES): Nc1ncnc2c1ncn2[C@@H]1O[C@@H](CO)[C@H](O)[C@H]1O
- Potency (UISO): inactive
- Potency (WaGa): inactive

Structure (SMILES): Clc1ccc(-c2nc3sccn3c2C=NOCc2ccc(Cl)c(Cl)c2)cc1
- Potency (UISO): inactive
- Potency (WaGa): inactive

Structure (SMILES): N#CC(=C(N)Sc1ccccc1N)C(C#N)=C(N)Sc1ccccc1N
- Potency (UISO): 1.05 µM (active)
- Potency (WaGa): inactive

Structure (SMILES): CC=CCC=CCCC(=O)[C@H]1O[C@@H]1C(N)=O
- Potency (UISO): inactive
- Potency (WaGa): inactive

Structure (SMILES): O=c1c(-c2ccc(O)cc2)coc2cc(O[C@@H]3O[C@H](CO)[C@H](O)[C@H](O)[C@H]3O)ccc12
- Potency (UISO): inactive
- Potency (WaGa): inactive

Structure (SMILES): O=C(O)C(O)Cc1ccc(O)c(O)c1 (centres undefined)
- Potency (UISO): inactive
- Potency (WaGa): inactive

Structure (SMILES): CC(C)C[C@H](CC(=O)O)C(=O)N[C@@H](Cc1c[nH]c2ccccc12)C(=O)N[C@@H](C)c1ccccc1
- Potency (UISO): inactive
- Potency (WaGa): 3.32 µM (active)

Structure (SMILES): CC1(C)CCC[C@@]2(C)[C@@H]1CC[C@@]1(C)OC(=O)C[C@H]21
- Potency (UISO): inactive
- Potency (WaGa): inactive

Structure (SMILES): O=c1ccn([C@@H]2O[C@H](CO)[C@H](O)[C@H]2O)c(=O)[nH]1
- Potency (UISO): inactive
- Potency (WaGa): inactive

Structure (SMILES): O=C(NOCC(O)CO)c1cc(Br)c(F)c(F)c1Nc1ccc(I)cc1F (centres undefined)
- Potency (UISO): inactive
- Potency (WaGa): inactive

Structure (SMILES): COC1CCC(N(C(=O)C2CCC(C)CC2)c2cc(C3=CCCCC3)sc2C(=O)O)CC1 (centres undefined)
- Potency (UISO): inactive
- Potency (WaGa): inactive

Structure (SMILES): c1ccc2c(Cc3c[nH]c4ccccc34)c[nH]c2c1
- Potency (UISO): 0.469 µM (active)
- Potency (WaGa): inactive

Structure (SMILES): O=C1Nc2ccc(Cl)cc2C(C#CC2CC2)(C(F)(F)F)O1 (centres undefined)
- Potency (UISO): inactive
- Potency (WaGa): inactive

Structure (SMILES): O=C(Nc1ccccc1Br)N[C@@H]1CCN(c2ccc(C(F)(F)F)cn2)C1
- Potency (UISO): inactive
- Potency (WaGa): inactive

Structure (SMILES): COc1ccc2c3c1OC1C[C@@H](O)C=C[C@@]31CCN(C)C2 (some centres undefined)
- Potency (UISO): inactive
- Potency (WaGa): inactive

Structure (SMILES): COc1ccc2cccc(CCNC(C)=O)c2c1
- Potency (UISO): inactive
- Potency (WaGa): inactive
- Potency (C33A): inactive
- Potency (CAOV3): inactive
- Potency (CASKI): inactive
- Potency (Es-2): inactive
- Potency (HeLa): inactive
- Potency (Hek293T): inactive
- Potency (JEG-3): inactive
- Potency (OV90): inactive
- Potency (PA-1): inactive
- Potency (SKOV3): inactive
- Potency (Tov-21-G): inactive
- Potency (Tov112D): inactive

Structure (SMILES): O=C(O)[C@H]1O[C@H](Oc2cc3oc(-c4ccccc4)cc(=O)c3c(O)c2O)[C@H](O)[C@@H](O)[C@H]1O
- Potency (UISO): inactive
- Potency (WaGa): inactive

Structure (SMILES): CCc1ccc(C=C2SC(=S)NC2=O)cc1
- Potency (UISO): inactive
- Potency (WaGa): inactive

Structure (SMILES): CC(C)(C)COc1ccc(-n2cc(C(=O)O)cn2)cc1C#N
- Potency (UISO): inactive
- Potency (WaGa): inactive

Structure (SMILES): CC(C)C(C)C=CC(C)C1CCC2C3=CC=C4CC(O)CCC4(C)C3CCC21C (centres undefined)
- Potency (UISO): inactive
- Potency (WaGa): inactive

Structure (SMILES): CCN(CC)CCOc1ccc(C(=C(Cl)c2ccccc2)c2ccccc2)cc1
- Potency (UISO): inactive
- Potency (WaGa): inactive
